# Sampled rows, rich in hits. Any-hit rate of the full collection: about 9%.
# HPGD inh – qHTS Assay for Inhibitors of HPGD (15-Hydroxyprostaglandin Dehydrogenase). purified HPGD, NADH fluorescence kinetic, PGE2 substrate. Potency, µM, for the others: at the top dose activity change, negative = inhibition, usual class: inhibitors. AID 894, 2007. 150,000 tested, 4.3% active; further: potency means the concentration at half of the fitted maximal effect
# Target sequence (P15428 whole entry, looked up): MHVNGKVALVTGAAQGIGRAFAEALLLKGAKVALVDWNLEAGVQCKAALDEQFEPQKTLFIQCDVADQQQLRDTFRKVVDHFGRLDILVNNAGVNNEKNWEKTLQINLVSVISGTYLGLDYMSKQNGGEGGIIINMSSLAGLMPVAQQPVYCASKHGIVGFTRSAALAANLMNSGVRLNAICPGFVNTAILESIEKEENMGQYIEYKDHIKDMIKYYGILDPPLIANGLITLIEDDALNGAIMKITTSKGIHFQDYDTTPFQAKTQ
#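 20 nM HPGD preincubated 15 min at room temperature with compound in 50 mM Tris-HCl pH 8, 0.01% Tween 20. Started with 1 mM NAD+ and 30 uM prostaglandin E2; NADH fluorescence (360/450 nm) read 5 times over 30-s intervals, last minus first.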
# ALDH1A1 block – qHTS Assay for Inhibitors of Aldehyde Dehydrogenase 1 (ALDH1A1). Aldehyde dehydrogenase 1A1 (Homo sapiens), P00352. Purified ALDH1A1, NADH fluorescence, propionaldehyde substrate. Potency, µM (doses to about 75.3 µM), without a hit: at the highest dose activity, negative = inhibition, most hits filed as inhibitors. 220,000 tested, 7.3% active;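 further: potency means the concentration at half of the fitted maximal effect; plate controls were no enzyme wells and a reference inhibitor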
# IMPase cell inh – qHTS Assay for Identifying the Cell-Membrane Permeable IMPase Inhibitors; Inositol monophosphatase 1 (Rattus norvegicus), P97697; CHO-M1 cells, IP1 accumulation, HTRF TR-FRET ratio; inhibition (IP1 accumulation), % at 46.1 µM; 120,000 tested, under 10 active; AID 901, 2007; active means well fitted curve in the direction sought with a large enough effect in the signal ratio, not every such curve was filed as active; inconclusive means small, poorly fitted or top-dose-only effect, or a change in a side signal; inactive means no such curve, though single readings can be large or run the other way; the % refers to the signal ratio;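 further: cells stimulated with carbachol in lithium chloride buffer; plate controls were DMSO basal wells for no effect and reference inhibitor wells for full effect; higher means more IMPase inhibition seen as more IP1 and lower FRET ratio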
#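 Elevated IP1 in lysates lowers TR-FRET signal (665/620 ratio and 620 channel reported). Cells were CHO-M1, given carbachol (50 uM as added) plus 50mM LiCl, pH 7.4, 30 min, 37C; compounds titrated up to 46 uM; AC50 by Hill equation.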
# Starred values were filed as active, the others as inactive; ? = inconclusive; / = not tested or not shown; [ ] = remark or other dose. Unless noted, the call rests on the fitted dose curve; in most records, active means well fitted inhibition curve with a large enough effect (not every such curve was filed as active); inconclusive means small, poorly fitted or top-dose-only effect, or another doubt; inactive means no such curve, though single readings can be large or run the other way. Unless noted, on the % scale 0 is the no-effect control and ±100 the full control effect.
SMILES,HPGD inh,ALDH1A1 block,IMPase cell inh
S=C1NC(C23CC4CC(CC(C4)C2)C3)=CC(c2ccc3c(c2)OCO3)N1 (stereo not drawn),/,2.5µM*,/
COCCNC(=O)c1ccc(C(=O)NCCOC)s1,-29%,14%,-9
CCOc1ccc2nc(SCC(=O)Nc3ccc4c(c3)OCCO4)[nH]c2c1,-10%,?,3
Cc1ccc2nc(C3CCN(CC(=O)Nc4ccc5c(c4)OCCO5)CC3)[nH]c2c1,-5%,22µM*,-7
CC(C)(O)C#Cc1ccc(C(=O)N2CCN(c3ccccc3)CC2)cc1,-2%,8%,/
COc1ccc(C(C)=O)cc1COC(=O)c1ccc(S(=O)(=O)N(C)C)cc1,/,7.1µM*,/
Cc1ccc(C(=O)CSc2nnc3c4ccccc4nc(C(C)(C)C)n23)cc1,-22%,?,/
Cc1cc([N+](=O)[O-])cnc1NC(C)c1ccccc1 (stereo not drawn),-16%,22µM*,1
Cc1cccc(-n2c(-c3ccncc3)n[nH]c2=S)c1,-28%,?,5
COc1ccc(Cn2nc(-c3ccccc3)c(N3CCCCC3)cc2=O)cc1,/,-15%,/
CN(C)c1ccc(C2C3C(=O)NC(=O)C3ON2c2ccc(Cl)cc2)cc1 (stereo not drawn),-8%,25µM*,2
COc1ccccc1N1CCN(C(=O)c2cc3c(=O)n(C)c4ccccc4c3n2C)CC1,-15%,?,5
COc1ccc(CN2C(=O)C(O)(CC(=O)c3ccc4c(c3)OCO4)c3ccccc32)cc1OC (stereo not drawn),-6%,4.5µM*,1
CCn1c(SCC(=O)NCc2ccco2)nnc1-c1cccs1,25µM*,8.9µM*,2
C/C=C/c1ccc(OCCCNC(C)CC)c(OC)c1 (stereo not drawn),-9%,16µM*,2
O=C1C2=C(S[C@@H]3O[C@H](CO)[C@@H](O)[C@H](O)[C@H]3O2)C(=O)c2ccccc21,?,1.4µM*,/
CCOc1ccc(CCNC(=O)COC(=O)c2cc(OC)cc(OC)c2)cc1OCC,/,-7%,/
O=C(O)CSc1cc(C(=O)c2ccccc2O)cn2c(=O)c3c(-c4ccccc4)csc3nc12,/,3.5µM*,/
CC(C)(C)c1ccc(C2CC2C(=O)N/N=C\c2ccc[nH]2)cc1 (stereo not drawn),/,1%,/
Cc1cc(SCC(=O)NN=C2CCN(C(C)C)CC2)c(C)cc1Br,25µM*,?,/
C=CCNC(=S)NCc1ccc(CNC(=S)NCC=C)cc1,/,-10%,/
CCOC(=O)c1c(-c2ccc(C)o2)csc1NC(=O)CN(C)CC(=O)Nc1ccc(C)cc1,?,?,12
CC(OC(=O)c1ccc2c(=O)n3c(nc2c1)CCCCC3)C(N)=O (stereo not drawn),/,-8%,/
CC(=O)c1cccc(NC(=S)NC(=O)CC(C)C)c1,16µM*,4%,-1
CCOC(=O)c1c(N)sc(N)c1C(=O)OCC,8.9µM*,1.8µM*,/
SMILES,HPGD inh,ALDH1A1 block,IMPase cell inh
O=c1[nH]c(-c2cccnc2)nc2ccccc12,18µM*,12%,-12
O=C(NCc1ccccn1)c1cccc(NS(=O)(=O)c2ccccc2F)c1,-4%,1.3µM*,/
O=C1CC(c2ccco2)Cc2c1cnn2-c1nc2ccccc2s1 (stereo not drawn),-14%,?,/
O=C(NCc1ccco1)c1csc(Nc2ccccc2Cl)n1,16µM*,?,-5
CCc1ccc(NC(=O)C(=O)NNC(=O)COc2cccc(OC)c2)cc1,-1%,-3%,/
CCCOc1ccc(NC(=O)C2CC(=O)N(C(C)C)C2)cc1 (stereo not drawn),/,-2%,4
CN(C)/C=C\C(=C/C(=O)C(F)(F)F)Nc1ccccc1Oc1ccccc1,/,3%,/
CCOc1ncccc1C(=O)OCC(=O)Nc1cccc(S(N)(=O)=O)c1,/,22%,/
N#CCCN(C(=S)NC(=O)c1ccco1)c1ccccc1F,/,7.9µM*,/
N=c1oc2ccccc2cc1-c1nc2ccccc2c(=O)[nH]1,-14%,?,?
COc1ccc(CCNC(=O)c2cc(C(C)C)on2)cc1OC,-6%,-1%,4
C/C=C/c1ccc(OCC(=O)O)c(OC)c1,/,-5%,/
COc1ccc(Cn2nnnc2C(c2cc3ccc(OC)cc3[nH]c2=O)N2CCC(C)CC2)cc1 (stereo not drawn),-8%,0.89µM*,0
O=C(c1cc(-c2ccco2)on1)N1CCCc2ccccc21,-22%,8.9µM*,6
O=C(CSc1ccccc1)NCCCc1ccccc1,/,-4%,/
CC(O)CNCCNCc1cccs1 (stereo not drawn),/,15%,/
C=CCSC[C@@H]1Nc2cc(Cl)c(S(N)(=O)=O)cc2S(=O)(=O)N1,-9%,5%[20.9 µM],-8[20.6 µM]
O=C(O)c1cc(NS(=O)(=O)c2ccc(N3CCOCC3)c([N+](=O)[O-])c2)cc(C(=O)O)c1,-3%,7%,0
Cc1nc(SCC(=O)Nc2cccnc2Cl)nc(C)c1C,/,-1%,/
Cc1ccc(NC(=S)NN(C)c2cc(C)nc(C)n2)cc1,-8%,-2%,/
O=C(Nc1nnc(-c2ccccc2)s1)c1cc(S(=O)(=O)N2CCOCC2)c(Cl)cc1Cl,-17%,6%,0
